Source: PubChem BioAssay (NCATS)
Several values for one entry are separate records, joined by “and”; a condition that tells them apart may be missing. Equal entries are not always repeated. Results filed as inconclusive are left out. Activity calls are given as the source filed them. Unless noted, the call rests on the fitted dose curve; in most records, active means well fitted curve in the direction sought with a large enough effect; inconclusive means small, poorly fitted or top-dose-only effect, or another doubt; inactive means no such curve, though single readings can be large; an effect the other way counts as inactive or inconclusive.

Columns and labels:
[1] = Cell Viability - SH-SY5Y (AID 544); settings: SH-SY5Y neuroblastoma cell viability; viability change, negative = cytotoxic: at 92.2 µM (top of the series); further: nearly all actives have a fitted effect of over 55% in size; further: potency means the concentration at half of the fitted maximal effect;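 on viability change, negative = cytotoxic: 0% = DMSO alone and -100% = 100 µM tamoxifen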
Procedure, shortened: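 SH-SY5Y human neuroblastoma cells (1500/well) incubated 5 h, then compound-treated 40 h at 37 °C in complete medium. Viability read as intracellular ATP by CellTiter-Glo luminescence after 20 min; AC50 from Hill-equation fits of qHTS concentration-response.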

[2] = Cell Viability - LYMP2-001 (AID 921); further: nearly all actives have a fitted effect of over 70% in size; further: potency means the concentration at half of the fitted maximal effect
Procedure, shortened: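 qHTS, 1536-well; lymphoblastoid cells, 24 hr compound, 37 C; ATP by CellTiter-Glo, 30 min RT; luminescence; Hill-fit AC50.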

[3] = Cell Viability - LYMP1-003 - Assay at 40 hr (AID 964); further: on the % scale 0 is the no-effect control and ±100 the full control effect; nearly all actives have a fitted effect of over 60% in size
Procedure, shortened: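 LYMP1-003 human lymphoblastoid cells, 2500/well, preincubated 5 h at 37 C, then treated with compound for 40 h at 37 C. Intracellular ATP read by CellTiter-Glo luminescence after 30 min at room temperature; AC50 from Hill-equation fits.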

[4] = Cell Viability - LYMP2-004 (AID 966); further: nearly all actives have a fitted effect of over 65% in size; further: potency means the concentration at half of the fitted maximal effect;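 on activity change, negative = cytotoxicity: plate controls were DMSO only for no effect and tetraoctylammonium bromide control for full effect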
Procedure, shortened: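 Lymphoblastoid LYMP2-004 cells, 2500 per well, were preincubated for 5 hr and then treated with compound for 24 h at 37 C in complete medium. Viability was read as cellular ATP by CellTiter-Glo luminescence, and AC50 values were taken from Hill fits to concentration-response data.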

[5] = Cell Viability - LYMP2-015 (AID 971); further: nearly all actives have a fitted effect of over 55% in size; further: potency means the concentration at half of the fitted maximal effect
Procedure, shortened: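 LYMP2-015 human lymphoblastoid cells (2500/well) in complete medium, compound-treated 24 h at 37 C; viability read as cellular ATP by CellTiter-Glo luminescence after 30 min at room temperature. AC50 from Hill-equation fits of qHTS concentration-response data.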

[6] = Cell Viability - LYMP2-017 (AID 972); further: nearly all actives have a fitted effect of over 55% in size; further: potency means the concentration at half of the fitted maximal effect; on activity change, negative = cytotoxicity: on the % scale 0 is the no-effect control and ±100 the full control effect
Procedure, shortened: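 LYMP2-017 human lymphoblastoid cells (2500/well) settled 5 hr at 37 C, then exposed to compound 24 hr at 37 C in complete medium. Viability taken as intracellular ATP by CellTiter-Glo luminescence after 30 min at RT; AC50 from Hill fits.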

[7] = Cell Viability - LYMP2-025 (AID 976);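 further: plate controls were DMSO only for no effect and tetraoctylammonium bromide control for full effect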
Procedure, shortened: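 Human lymphoblastoid LYMP2-025 cells, 2500/well, exposed 24 h at 37 C in complete medium in 1536-well qHTS. Viability as cellular ATP by CellTiter-Glo luminescence; AC50 from Hill fits of concentration-response data.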

[8] = Cell Viability - LYMP2-006 (AID 978); further: on the % scale 0 is the no-effect control and ±100 the full control effect; nearly all actives have a fitted effect of over 60% in size
Procedure, shortened: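 Concentration-dependent loss of intracellular ATP in a human lymphoblastoid line after 24 hr treatment at 37 C was measured by CellTiter-Glo luminescence, with AC50 values obtained from standard Hill-equation modelling.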

[9] = Cell Viability - LYMP2-010 (AID 981); further: nearly all actives have a fitted effect of over 55% in size; further: potency means the concentration at half of the fitted maximal effect
Procedure, shortened: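 Human lymphoblastoid LYMP2-010 cells (2500/well) treated 24 h at 37 C in complete medium; viability read as intracellular ATP by CellTiter-Glo luminescence. AC50 from Hill fits of concentration-response data; tetraoctylammonium bromide positive control.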

[10] = Cell Viability - LYMP2-012 (AID 982); further: potency means the concentration at half of the fitted maximal effect;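 on activity change, negative = cytotoxicity: 0% = DMSO only and full loss = 92 µM tetraoctylammonium bromide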
[11] = Cell Viability - LYMP2-014 (AID 983);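 further: plate controls were DMSO only for no effect and 92 µM tetraoctylammonium bromide for full effect; nearly all actives have a fitted effect of over 50% in size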
Procedure, shortened: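 LYMP2-014 human lymphoblastoid cells, 2500/well, treated 24 h at 37 C in complete medium; viability by CellTiter-Glo ATP luminescence after 30 min at room temperature. AC50 from Hill fits of qHTS concentration-response; tetraoctylammonium bromide positive control.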

[12] = Cell Viability - LYMP2-022 (AID 987); further: nearly all actives have a fitted effect of over 55% in size; further: potency means the concentration at half of the fitted maximal effect;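 on viability change, negative = cytotoxic: 0% = DMSO alone and full effect = tetraoctylammonium bromide at 92 µM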
Procedure, shortened: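 LYMP2-022 lymphoblastoid cells (2500/well, complete medium) were treated with compounds for 24 hours at 37 C; intracellular ATP was then read by CellTiter-Glo luminescence after 30 min at room temperature. AC50 values were derived from Hill-equation fits.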

[13] = qHTS assay for small molecule agonists of retinoid X receptor alpha signaling (AID 588544; calls by dose curve); settings: HEK293T RXRa-UAS-bla, beta-lactamase reporter, 18 h; 530 nm emission
[14] = biological target: Retinoic acid receptor RXR-alpha (Homo sapiens) (UniProt P19793); experiment: as above
[15] = qHTS assay for small molecule antagonists of retinoid X receptor alpha signaling (AID 588546; active means well fitted inhibition curve with a large enough effect in the signal ratio, with a control signal flat, not every such curve was filed as active; the % refers to the signal ratio;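 further: cells stimulated with 9-cis-retinoic acid as agonist; on the % scale 0 is the no-effect control and ±100 the full control effect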); settings: HEK293T RXRa-UAS-bla, beta-lactamase ratio, antagonist mode; measured here: W530 green channel, cytotoxicity proxy
Procedure, shortened: (§1)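 Beta-lactamase reporter inhibition, read as CCF4 fluorescence ratio (ex 405, em 460/530 nm) after 2 h at RT. HEK293T UAS-bla cells, 2500/well, were stimulated with 9-cis-RA at 500 or 100 nM final alongside test compound for 18 h at 37 C.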

[16] = biological target: Retinoic acid receptor RXR-alpha (Homo sapiens) (UniProt P19793); experiment: as above; settings: HEK293T RXRa-UAS-bla, beta-lactamase ratio, antagonist mode
Procedure, shortened: as §1

[17] = biological target: Thyroid hormone receptor beta (Homo sapiens) (UniProt P10828); experiment: qHTS assay for small molecule antagonists of thyroid hormone receptor beta signaling (AID 588547; active means well fitted inhibition curve with a large enough effect in the signal ratio, with a control signal flat, not every such curve was filed as active; the % refers to the signal ratio;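 further: cells stimulated with 0.4 nM T3 agonist during compound exposure; on the % scale 0 is the no-effect control and ±100 the full control effect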); settings: TR-UAS-bla HEK293, beta-lactamase ratio, antagonist mode, 18 h
Procedure, shortened: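 Inhibition of T3-driven (0.4nM final) beta-lactamase reporter activity was measured over 0.59 nM to 92 uM compound after 18 h at 37 C. The cells were GripTite HEK293 TR-UAS-bla in charcoal/dextran-stripped serum, with CCF4 ratio read-out and IC50 from Hill fits.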

[18] = biological target: Voltage-gated inwardly rectifying potassium channel KCNH2 (Homo sapiens) (UniProt Q12809); experiment: qHTS Assay for Small Molecule Inhibitors of the Human hERG Channel Activity (AID 588834);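 further: top concentration of the series differs between compounds; on the % scale 0 is the no-effect control and ±100 the full control effect; lower thallium flux fluorescence means stronger hERG block; nearly all actives have a fitted effect of over 50% in size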
Procedure, shortened: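 Measured: FluxOR fluorescence after thallium stimulation in U2OS cells transduced with hERG by baculovirus. Compounds pre-incubated around 10 min; medium Opti-MEM with 2% FCS. AC50 from Hill equation.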

[19] = Cell Viability - NIH 3T3 (AID 541); settings: NIH 3T3 cell viability, qHTS; activity change, negative = cytotoxicity: at 92.2 µM (top of the series); further: nearly all actives have a fitted effect of over 25% in size; further: potency means the concentration at half of the fitted maximal effect;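 on activity change, negative = cytotoxicity: plate controls were DMSO alone for no effect and tamoxifen positive control for full effect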
Procedure, shortened: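 Mouse NIH 3T3 fibroblasts, 1000 cells/well, rested 5 hr at 37 °C, then exposed to compound for 40 hr at 37 °C in complete medium. Viability read as intracellular ATP by CellTiter-Glo luminescence; AC50 from Hill-equation fits of concentration-response data.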

[20] = biological target: Thyroid hormone receptor beta (Homo sapiens) (UniProt P10828); experiment: qHTS assay for small molecule agonists of thyroid hormone receptor beta signaling (AID 588545; calls by dose curve)
Procedure, shortened: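 Agonist activity was read as beta-lactamase CCF4 fluorescence (405 ex, 460/530 em), scaled between DMSO (0%) and 10 nM T3 (100%), then Hill-fitted for EC50 and efficacy. HEK 293 TR-UAS-bla cells in 2% charcoal/dextran FBS medium were exposed 18 h at 37 C.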

Sequence of Retinoic acid receptor RXR-alpha (Homo sapiens) (P19793 whole entry, looked up): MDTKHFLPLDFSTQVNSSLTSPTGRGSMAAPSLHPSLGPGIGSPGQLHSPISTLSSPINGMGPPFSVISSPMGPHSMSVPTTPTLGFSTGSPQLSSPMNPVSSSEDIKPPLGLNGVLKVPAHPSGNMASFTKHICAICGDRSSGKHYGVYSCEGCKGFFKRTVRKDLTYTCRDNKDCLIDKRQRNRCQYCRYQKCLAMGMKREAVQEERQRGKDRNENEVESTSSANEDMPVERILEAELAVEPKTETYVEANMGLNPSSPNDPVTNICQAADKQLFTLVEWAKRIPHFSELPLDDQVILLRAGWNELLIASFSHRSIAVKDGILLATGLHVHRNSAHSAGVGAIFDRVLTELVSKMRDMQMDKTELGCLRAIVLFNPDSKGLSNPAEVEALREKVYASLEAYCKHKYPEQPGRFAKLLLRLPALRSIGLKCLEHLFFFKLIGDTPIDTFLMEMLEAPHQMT
Sequence of Thyroid hormone receptor beta (Homo sapiens) (P10828 whole entry, looked up): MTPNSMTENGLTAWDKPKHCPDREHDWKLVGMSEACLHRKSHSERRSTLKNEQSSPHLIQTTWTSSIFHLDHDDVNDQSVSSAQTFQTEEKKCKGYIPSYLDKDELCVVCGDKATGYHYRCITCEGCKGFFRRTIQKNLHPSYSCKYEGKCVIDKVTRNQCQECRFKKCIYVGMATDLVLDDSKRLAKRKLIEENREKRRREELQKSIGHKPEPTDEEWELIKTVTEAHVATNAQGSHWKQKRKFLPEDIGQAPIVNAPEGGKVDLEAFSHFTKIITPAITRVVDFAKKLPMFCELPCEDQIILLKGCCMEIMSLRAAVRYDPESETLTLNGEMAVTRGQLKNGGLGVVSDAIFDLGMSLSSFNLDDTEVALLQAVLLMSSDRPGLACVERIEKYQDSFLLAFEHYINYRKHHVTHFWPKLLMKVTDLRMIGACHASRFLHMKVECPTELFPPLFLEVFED
Sequence of Voltage-gated inwardly rectifying potassium channel KCNH2 (Homo sapiens) (Q12809 whole entry, looked up): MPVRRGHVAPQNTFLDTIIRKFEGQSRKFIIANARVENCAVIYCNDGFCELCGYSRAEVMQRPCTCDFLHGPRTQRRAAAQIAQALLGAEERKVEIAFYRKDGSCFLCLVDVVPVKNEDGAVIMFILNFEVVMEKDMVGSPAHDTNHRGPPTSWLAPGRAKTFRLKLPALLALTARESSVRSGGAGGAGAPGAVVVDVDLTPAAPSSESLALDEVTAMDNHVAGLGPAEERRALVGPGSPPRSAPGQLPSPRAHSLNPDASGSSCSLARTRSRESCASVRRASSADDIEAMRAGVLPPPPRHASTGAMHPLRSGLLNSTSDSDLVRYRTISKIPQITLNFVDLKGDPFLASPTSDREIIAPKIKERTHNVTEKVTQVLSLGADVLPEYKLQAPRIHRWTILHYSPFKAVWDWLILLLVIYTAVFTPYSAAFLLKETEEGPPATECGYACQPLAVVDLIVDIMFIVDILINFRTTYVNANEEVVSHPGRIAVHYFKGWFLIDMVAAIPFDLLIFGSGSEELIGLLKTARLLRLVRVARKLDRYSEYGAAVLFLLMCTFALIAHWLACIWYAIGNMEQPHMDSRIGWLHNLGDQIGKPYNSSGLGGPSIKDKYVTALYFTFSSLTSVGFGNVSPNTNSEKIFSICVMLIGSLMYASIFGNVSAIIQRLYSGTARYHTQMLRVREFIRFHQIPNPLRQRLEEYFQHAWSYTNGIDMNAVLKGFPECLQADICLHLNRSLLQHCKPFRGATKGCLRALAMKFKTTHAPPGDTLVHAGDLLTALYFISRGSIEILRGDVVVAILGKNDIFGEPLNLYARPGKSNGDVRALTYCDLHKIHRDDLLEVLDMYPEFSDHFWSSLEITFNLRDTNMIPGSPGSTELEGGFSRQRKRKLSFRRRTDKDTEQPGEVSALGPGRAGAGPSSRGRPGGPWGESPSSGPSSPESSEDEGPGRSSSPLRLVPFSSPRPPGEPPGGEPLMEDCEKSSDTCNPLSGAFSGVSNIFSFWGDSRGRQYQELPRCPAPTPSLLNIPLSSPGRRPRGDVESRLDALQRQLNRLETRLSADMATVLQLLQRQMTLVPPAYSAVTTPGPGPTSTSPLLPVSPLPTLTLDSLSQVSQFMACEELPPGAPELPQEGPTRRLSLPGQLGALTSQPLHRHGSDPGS

c1ccc(OCC2CO2)cc1 (configuration not stated)
inactive: Potency [1] | Potency [2] | Potency [3] | Potency [4] | Potency [5] | Potency [6] | Potency [7] | Potency [8] | Potency [9] | Potency [10] | Potency [11] | Potency [12] | outcome [14] | max response [16] -20.9% | activity change % (negative = inhibition) [17] 6.77% | Potency [18]
6.84%: max response [15]
6.69%: max response [13]

Cc1ccc(N)c(N)c1
active: Potency [19] 5.01 µM | Potency [1] 12.6 µM | Potency [9] 12.6 µM | Potency [12] 12.6 µM
1.53%: max response [15]
inactive: Potency [7] | Potency [11] | outcome [14] | Potency [20] | max response [16] -10.9% | activity change % (negative = inhibition) [17] -28.6% | Potency [18]
-6.94%: max response [13]

Oc1ccc(Cl)c(Cl)c1
inactive: Potency [1] | Potency [2] | Potency [3] | Potency [4] | Potency [5] | Potency [6] | Potency [7] | Potency [8] | Potency [9] | Potency [10] | Potency [11] | Potency [12] | outcome [14] | max response [16] -1% | Potency [18]
-0.477%: max response [15]
-8.76%: max response [13]

CCCCCCCCCCCCCl
-8.5%: max response [15]
inactive: Potency [19] | Potency [1] | Potency [2] | Potency [3] | Potency [4] | Potency [5] | Potency [6] | Potency [7] | Potency [8] | Potency [9] | Potency [10] | Potency [11] | Potency [12] | outcome [14] | Potency [20] | max response [16] -4.83% | activity change % (negative = inhibition) [17] -6.1% | Potency [18]
-9.69%: max response [13]

O=Cc1ccc2c(c1)OCO2
19.3%: max response [13]
inactive: Potency [1] | Potency [2] | Potency [3] | Potency [4] | Potency [5] | Potency [6] | Potency [7] | Potency [8] | Potency [9] | Potency [10] | Potency [11] | Potency [12] | outcome [14] | Potency [20] | max response [16] -12.4% | activity change % (negative = inhibition) [17] 5.85% | Potency [18]
-8.14%: max response [15]

Nc1ccccc1-c1ccccc1
inactive: Potency [1] | Potency [2] | Potency [3] | Potency [4] | Potency [5] | Potency [6] | Potency [7] | Potency [8] | Potency [9] | outcome [14] | Potency [20] | max response [16] -19.9% | Potency [18]
-0.398%: max response [15]
14.6%: max response [13]

Nc1ccc(-c2ccccc2)cc1
9.85%: max response [13]
inactive: Potency [19] | Potency [1] | Potency [2] | Potency [3] | Potency [4] | Potency [5] | Potency [6] | Potency [7] | Potency [8] | Potency [9] | Potency [10] | Potency [11] | Potency [12] | outcome [14] | Potency [20] | max response [16] -7.2% | activity change % (negative = inhibition) [17] -2.45% | Potency [18]
-4.26%: max response [15]

Cc1ccc2c(C)cccc2c1
-13.5%: max response [13]
4.96%: max response [15]
inactive: Potency [19] | Potency [1] | Potency [2] | Potency [3] | Potency [4] | Potency [5] | Potency [6] | Potency [7] | Potency [8] | Potency [9] | Potency [10] | Potency [11] | Potency [12] | outcome [14] | Potency [20] | max response [16] 4.66% | activity change % (negative = inhibition) [17] 8.64% | Potency [18]

O=[N+]([O-])c1ccc(Cl)c(Cl)c1Cl
active: activity change, negative = cytotoxicity [19] -117%
-8.55%: max response [15]
inactive: Potency [1] | Potency [2] | Potency [3] | Potency [4] | Potency [5] | Potency [6] | Potency [7] | Potency [8] | Potency [9] | Potency [10] | Potency [11] | Potency [12] | outcome [14] | Potency [20] | max response [16] 7.17% | Potency [18]
3.54%: max response [13]

N#CCBr
active: Potency [19] 10 µM
inactive: Potency [1] | Potency [2] | Potency [3] | Potency [4] | Potency [5] | Potency [6] | Potency [7] | Potency [8] | Potency [9] | Potency [10] | Potency [11] | Potency [12] | outcome [14] | Potency [20] | max response [16] -1.67% | activity change % (negative = inhibition) [17] 11.7% | Potency [18]
1.14%: max response [15]
-6.36%: max response [13]

COc1ccc(C=O)cc1
inactive: Potency [19] | Potency [1] | Potency [2] | Potency [3] | Potency [4] | Potency [5] | Potency [6] | Potency [7] | Potency [8] | Potency [9] | Potency [10] | Potency [11] | Potency [12] | outcome [14] | max response [16] 14.5% | activity change % (negative = inhibition) [17] 19.4% | Potency [18]
-0.469%: max response [13]
3.67%: max response [15]

CCOC(=O)CC(SP(=O)(OC)OC)C(=O)OCC (configuration not stated)
7.78% and 5.62%: max response [15]
9.41% and -5.43%: max response [13]
inactive: Potency [19] | Potency [2] | Potency [3] | Potency [4] | Potency [5] | Potency [6] | Potency [7] | Potency [8] | Potency [9] | Potency [10] | Potency [11] | Potency [12] | outcome [14] | Potency [20] | max response [16] -24.2% and 2.64% | activity change % (negative = inhibition) [17] -9.27% and -19.3% | Potency [18]

O=[N+]([O-])c1cc(Cl)c(Cl)cc1Cl
10.7%: max response [13]
2.5%: max response [15]
inactive: Potency [1] | Potency [2] | Potency [3] | Potency [4] | Potency [5] | Potency [6] | Potency [7] | Potency [8] | Potency [9] | Potency [11] | Potency [12] | outcome [14] | Potency [20] | max response [16] 7.08% | activity change % (negative = inhibition) [17] 5.06% | Potency [18]

OC[P+](CO)(CO)CO
inactive: Potency [1] | Potency [3] | Potency [20] | max response [16] -5.42% and -52.4% | activity change % (negative = inhibition) [17] -18.1% and -15.5% | Potency [18]
5.58% and 5.35%: max response [15]
active: Potency [19] 0.501 µM | Potency [2] 15.8 µM | Potency [4] 20 µM | Potency [5] 15.8 µM | Potency [6] 12.6 µM | Potency [9] 20 µM | Potency [10] 15.8 µM | Potency [12] 12.6 µM
